Values joined by “and” are separate entries in the source; they are usually repeats but may differ in a detail not shown here. Identical values can stand only once. This is part of a sample that, as a whole, favours compounds with a hit. Of some 83,000 tested, about 20% had one in any assay.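 Single-dose data. Exposure time 48 hours. Values below 10 considered active.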 Values without a mark were called inactive. Active and inactive are the calls of the source.
The compounds below were run on KM12 colon (assay: NCI-60 one-dose screen, 48 h (100 = growth as untreated, 0 = no growth, -100 = all killed)). Conditions: 10 µM unless noted.
Procedure: Growth inhibition of the KM12 human tumor cell line is measured as a screen for anti-cancer activity. Cells are grown in 96 well plates and exposed to the test compound for 48 hours. Compounds are tested at a single concentration, which is 10^-5 M for most compounds. The reported endpoint is percent growth (GI% or GIPRCNT), where numbers from 0 - 100% represent growth inhibition, and numbers from -100% - 0 represent cell death. For example, a value of 40 represents 60% growth inhibition. A value of 0 means no net growth occurred over the course of the experiment. A value of -40 indicates 40% of cells at the beginning of the experiment died by the end of the experiment. A value of -100 means all cells are dead at the end of the experiment.
NCI-60 Human Tumor Cell Lines Screen was performed using the standard one-dose NCI protocol, which is described in more detail at https://dtp.cancer.gov/discovery_development/nci-60/default.htm.
Compounds with GIPRCNT values below 10 were considered active. Activity score was based on GIPRCNT using the following formula: […]
Score is 0 for GIPRCNT values of 100 or above, 50 for GIPRCNT values of 0, and 100 for GIPRCNT values of -100.

Row | SMILES | growth
1 | CC(C)(C)OC(=O)NCCc1ccc(N)cc1 | 107%
2 | CCN(CC)CCNC(=O)c1ccc(NCN2C(=O)NC(c3ccccc3)(c3ccccc3)C2=O)cc1 | 106% and 101%
3 | OCCCc1ccccc1 | 109%
4 | OC1CCCN(Cc2ccccc2)C1 (stereo not given) | 107%
5 | COc1ccc(CCn2cnn3c(=O)c4ccccc4nc3c2=O)cc1OC | 94.4% and 103%
6 | Cc1ccc(S(=O)(=O)n2ccnc2)cc1 | 95.8%
7 | Cc1cc(NC(=O)NC(=O)c2ccccc2N(C)C)ccc1Oc1ncc(Br)cn1 | 15.3% and 32.1%
8 | O=S(=O)(O)c1ccc2cc(O)ccc2c1 | 110%
9 | Cc1c(O)nc(N)[nH]c1=O | 106%
10 | COc1cc(Cl)ccc1C | 92.8%
11 | O=C(/C=C/C=C/c1ccc2c(c1)OCO2)N1CCCCC1 | 98.2% and 95%
12 | CCN(C)c1ccccc1 | 109%
13 | CC1(CO)CCCC1NCCNC1CCCC1(C)CO (stereo not given) | 122% and 100%
14 | COc1ccc(CCNC(=S)NN)cc1OC | 94.2%
15 | O=[N+]([O-])c1cccc(N=Cc2ccccc2)c1 | 112%
16 | Oc1ccc(O)c(-c2ccccc2)c1 | 40.8%
17 | CC(O)CCNC(c1ccccc1)C(O)c1ccccc1 (stereo not given) | 114%
18 | CCOC(=O)C1=C(C)NC(C)=C(C(=O)OCC)C1 | 96.8% and 113%
19 | CN1C2C=CC(=O)C1C1C(=O)N(c3ccccc3)C(=O)C12 (stereo not given) | 56.3%
20 | CCCC(=O)Oc1ccc2ccccc2c1 | 113%

Row | SMILES | growth
21 | Cc1c(Cl)c(C)c(Cc2c(C)c(Cl)c(C)c(Cl)c2O)c(O)c1Cl | 15.7%
22 | Nc1ccccc1SC(CC(=O)c1ccccc1)c1cccc([N+](=O)[O-])c1 (stereo not given) | 73.9%
23 | COc1ccc(C(=O)C(O)c2ccc(OC)cc2)cc1 (stereo not given) | 110% and 99.8%
24 | COc1cc2c(cc1O)C(=O)CCCC2 | 89%
25 | CNc1ccc(O)cc1 | 112% and 91.3%
26 | COCCNC(C)=O | 103%
27 | Cc1ccc(N)cc1S(=O)(=O)O | 98.7% and 104%
28 | O=C(N=C1C(=O)C2(CCCCC2)C2(N=C(c3ccccc3)OC2=O)C12CCCCC2)c1ccccc1 (stereo not given) | 55.6%
29 | O=C1C(=O)c2ccccc2C(O)=C1CC=C(Cl)Cl | 48.1% and 45.8%
30 | O=C(Nc1ccccc1)OCC(CN1CCCCC1)OC(=O)Nc1ccccc1 (stereo not given) | 93% and 101%
31 | C/C(CC(C)C)=N/NC(N)=S | 101%
32 | COC(=O)CCOc1ccccc1 | 102%
33 | N#CC1c2ccccc2C=CN1C(=O)c1ccccc1 (stereo not given) | 107% and 91.5%
34 | COc1cc(NCCCCCNC(C)C)c2ncccc2c1 | 91.4%
35 | CCN(CC)C(CC(=O)c1ccccc1)C(=O)c1ccccc1 (stereo not given) | 109%
36 | Nc1ccc2ccc(NS(=O)(=O)N3CCCCC3)cc2c1 | 15%
37 | Cc1cc2nc3ccc(=[N+](C)C)cc-3sc2cc1N | 5.96% (active) and -2.21% (active)
38 | C/C=C/C(=O)OCCCCCCCCCCCC | 105%
39 | O=C1Cc2ccccc2C(=O)N1 | 102%
40 | CCCCCCC(C)CC1=C(O)c2ccccc2C(=O)C1=O (stereo not given) | 41.2%

Reference: PubChem BioAssay (NCI)
